In all, about 16,000 sequences were measured (“Z-score”: median about -0.37, highest 2% from about 3.2 on). The list comes from a sample in which the highest values are over-represented; it also holds similar and randomly drawn sequences.
tested on: RBM10 RRM1-ZnF (GST-tagged construct); assay: RNAcompete 7-mer binding Z-score; higher = stronger binding preference
How it was run: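 A one-sided Z-score for enrichment, taken across the probes containing each heptamer motif, was assigned to every such motif. The RNA came from a designed pool of 241 399 sequences up to 41 nt (1.5 nmol), bound by 20 pmol of GST-tagged RBM10 constructs in 1 ml Hepes pH 7.8 buffer with glutathione Sepharose beads for 30 min at 4°C. Four 2-min washes at 4°C preceded identification of bound RNA by microarray hybridisation.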

Sequence | RNAcompete 7-mer binding Z-score
GGGGCGA | 2.46
GUUUGGG | 3.59
UUGCCGC | -0.662
CCAAGAC | -0.646
UUGGGUU | 2.66
CCAGGGU | 1.29
ACUGGGG | 1.89
AGGAGGC | 1.37
UCAUCCG | -0.808
AUCUAAC | -0.681
UGGGUGG | 4.14
AAUCUAA | -0.617
UGGGAGU | 2.27
GAGGAUG | 3.1
GAUGGUG | 3.27
GUUUUGG | 1.15
UUCCAUC | -0.675
GGGGAUU | 2.75
CCUCAUC | -0.737
CGCCAUA | -0.594
CCUCCUC | -0.542
GAAUGAC | 0.16
CUUACAC | -0.841
CGGUAAG | 1.26
UAGAAGG | 3.12

Sequence | RNAcompete 7-mer binding Z-score
AUAGGGC | 1.72
AAUGGUG | 2.79
GAGGGGA | 3.62
AUGGAAA | 2.57
AAUUAUA | -0.464
GGAUGAA | 2.16
CAGGGCG | 2.02
AUGGAAC | 1.99
UGAGGUA | 1.97
UCCUUGC | -0.733
UAGGGGG | 3.97
AAUUUCG | -0.607
GCGGUGA | 1.2
GUAGACC | 0.00729
AGUGGGG | 4.49
GCAUGGC | 0.176
GGGGGAA | 3.15
GGAGCGG | 4.52
GGGGGCG | 2.47
AGAUGAU | 0.287
CCUGCGG | 0.27
CGAAUGG | 1.29
GGGCGGG | 3.66
CUGGGCC | -0.0285
CGCGCCA | -0.337

Sequence | RNAcompete 7-mer binding Z-score
CUUGCCU | -0.824
GAAGGAG | 4.72
CGUCUGC | -0.759
UGGGAUU | 1.9
GACCCCU | -0.704
AUUUAAC | -0.561
GUUGAGC | 0.706
UUGGCGA | 0.605
UUUCGAA | -0.678
AGGGGUU | 2.52
UUAUGAU | -0.353
UGGUAGG | 2.98
GGGGUGU | 4.3
CGUAGGU | 0.949
CUGGAUC | -0.311
GAGCGGU | 1.72
GGAUAGG | 4.11
AAGGUUG | 3.49
CGGUUGG | 2.56
UGGAUGA | 2.17
GAUGGAG | 3.52
GUAGGGC | 2.49
UAGGGAA | 3.15
UUAUCAG | -0.399
AAGACUC | -0.561

Sequence | RNAcompete 7-mer binding Z-score
GUGGGUC | 2.36
AGUUAGU | -0.0642
GGGUAUG | 4.08
AAGGUUU | 2.51
AAGCUGG | 0.904
AUACAGU | -0.00571
CGAACGA | -0.123
GGGCUAU | 0.849
CGGGUGU | 2.14
GGUGAGG | 4.5
GCCAGAC | -0.386
UGUGGUG | 1.84
GCGUAGG | 1.78
UAAGGAA | 1.64
UGGGGAU | 3.57
AGGGUAA | 4.13
GGUUGUG | 2.29
GAAAAAG | 1.49
UCUAAGG | -0.00896
UAAGGAU | 1.42
CUAGGGU | 2.25
AUAAGGU | 1.72
CGGGGUA | 3.2
AAGGGUA | 4.59
AUUUUCG | -0.87

Sequence | RNAcompete 7-mer binding Z-score
ACGUGGG | 2.43
GUUCGCA | -0.652
AUAGCCU | -0.724
UGGGUGC | 2.92
UGUGGGU | 3.46
CCAUGGU | 0.254
GGGUUAC | 2.16
AGUGGUG | 2.37
CCAGACC | -0.642
GCGGGAA | 2.66
UGAGGCU | 0.3
GGGGGUG | 4.02
UCGUCAA | -0.594
GUGGGCA | 3.06
AUGACGC | -0.383
CGGGUGA | 2.66
GUGUGUC | 0.137
GAAUGGC | 1.27
CUGGGGG | 2.28
GUAGGGG | 4.54
GGUAGGG | 4.7
GAAGGAA | 4.56
UGGUUGA | 2.02
AUGGUGC | 1.03
AAGAAGA | 1.11

Sequence | RNAcompete 7-mer binding Z-score
AAUUUGA | -0.399
GAUGGUA | 2.28
GUGGGAU | 3.68
GGUGGUU | 2.61
GUUAUUC | -0.513
UGUGGAA | 2
GUGUUUA | 0.27
GGGGUUG | 3.76
CGACGGG | 1.62
UGGUUAG | 2.24
UUGAGGA | 1.14
CUUGGGG | 1.44
CGGGUCU | 0.339
GAAGGUG | 4.59
AUUGGGA | 2.83
GAGGGAA | 3.42
AAGGGCA | 2.78
GGAUGGC | 2.58
GCGGGUG | 3.17
GAGCGGA | 3.98
GUAAGGC | 1.67
AAUGGAA | 3.35
CCCUUAU | -0.831
GGGGGGC | 2.37
GGGAUUG | 3.5

Sequence | RNAcompete 7-mer binding Z-score
ACCCACU | -0.675
UAUCGAU | -0.513
GGAGGGG | 4.57
AAUAGGG | 3.28
GAAAGGU | 4.51
AUAGGGU | 3.61
AGCGGGG | 4.14
ACUUAGU | -0.435
UCAUCUG | -0.844
GCGGGGG | 3.94
CGGAUGG | 2.38
UGGGCAG | 2
GGGGGGU | 3.81
CUGUUCU | -0.847
UGGGCUG | 1.83
ACUCGGG | 0.667
UGUUUAG | -0.0155
GAGGUGU | 2.37
UGUGGGG | 3.96
AGUAGGA | 2.8
UCGGGUA | 1.4
UCAACAC | -0.461
GAGAUGG | 3.54
AUGAGGG | 3.84
UAAAUAU | -0.425

Sequence | RNAcompete 7-mer binding Z-score
GAUGUUA | -0.116
AUGGGAA | 3.97
GAGAGGG | 2.7
AGUCGUG | 0.124
GAACGGC | 0.693
AGUGGAA | 3.24
GGCGCAU | 0.183
AGGGUAG | 3.72
AUACACC | -0.795
GGGGUAG | 4.61
UGGGGGC | 3.07
AUGAGGU | 1.9
AGAAUCC | -0.785
UGUAGAG | 0.923
ACUCUAA | -0.685
AUUAAGG | 1.2
GAAAGUU | 0.225
CGGGAUG | 2.48
CGGAAGG | 2.53
CUGAAUG | -0.285
CGCGGCG | 1.25
ACUAUAC | -0.642
UGGGAGA | 2.78
CAUAGGA | 0.54
AGAAUGG | 3.27

Sequence | RNAcompete 7-mer binding Z-score
CGGGUGC | 1.85
ACGGGGU | 4.07
ACAGGGA | 3
GAGGAUA | 2.15
AAGGAGA | 3.37
GGGCAGA | 2.45
UAAUGGG | 2.84
GAUAAGG | 3.91
UGAAAGG | 3.05
CGGAAAG | 1.84
AGCAUUC | -0.694
GGUAGUG | 2.47
GACUCUA | -0.642
GAGGUGC | 1.81
AGUCACG | 0.0138
UCGGGGC | 1.65
AGCAAUC | -0.435
GGGAGGA | 3.47
AAUGGAC | 2.03
UAGAACU | -0.155
GCUGGGU | 2.3
UAGGUCC | -0.165
ACGGGAU | 2.02
UACCCAG | -0.659
AGGGCGG | 2.1

Sequence | RNAcompete 7-mer binding Z-score
AUGGGGU | 3.92
AGGGUGC | 2.6
GAAGUGC | 0.29
UGUCCAC | -0.558
UUGGGGC | 1.95
GGGCUCA | 0.485
CGUGGGG | 3.65
GGGUGAG | 4.36
GUGUUAA | -0.0447
AUGGGAC | 2.09
GUGGCGG | 3.26
GCGGUGU | 1.1
GGGAUAG | 4
UAUACUC | -0.769
GGGGUUU | 3.16
GGGCAGC | 1.32
CGGGUUG | 2.79
CUGGGUG | 1.83
UCGAGCG | 0.0723
ACGAUUA | -0.366
UGGUACG | 1.43
CCCGCUC | -0.552
GGGCCGU | 0.53
CGAGCGU | 0.0495
UUUGCUC | -0.867

Sequence | RNAcompete 7-mer binding Z-score
GGGGUAA | 4.14
CAAAAGG | 0.888
UAGGGUA | 3.47
AUGUGGG | 3.84
GUGGGGU | 4.71
UGGAGGC | 1.96
CCCACUG | -0.483
GCUCAAG | -0.386
GAGGACC | 0.235
GCUAUGC | -0.269
UCAGAUC | -0.604
AGUGGUA | 2.01
CAAAACG | -0.119
GGGGGUA | 3.99
AGCUUAC | -0.639
CUGCGGC | 0.0138
UGAGGGU | 3.48
GUAAGGG | 3.85
AGUGGGU | 3.49
CCGAAGG | 0.179
GCGAGGG | 3.54
GUGGAGC | 2.91
CGGUGAA | 0.595
ACAGGCC | -0.0512
CGAGAAG | 0.495

Sequence | RNAcompete 7-mer binding Z-score
UACCAAC | -0.668
GGGAAGU | 3
CGGUAGG | 1.82
GGAUUGU | 1.22
AGAGCAG | 0.699
CGUGGGU | 2.81
UACUUUC | -0.974
GCAGGGC | 1.35
CACGUGG | 0.566
GCGCAAA | -0.181
UGGGGAA | 3.66
UGGGAAA | 2.58
GAUUGGC | 0.953
GAGGGUU | 3.03
CACAACA | -0.363
GUUGAGG | 3.36
CUGAAGG | 1.22
ACUACUA | -0.402
CCGAAUU | -0.815
GAUGGAU | 2.6
GUGCUAA | 0.153
CUACUGA | -0.659
AGGGUGG | 4.42
CUAGCGA | -0.347
GGGCGGA | 2.86

Sequence | RNAcompete 7-mer binding Z-score
ACUGGGU | 2.06
AUAAGGG | 3.77
AGGGAUG | 4.59
GGAGAAG | 3.36
CUAUCGG | -0.5
GAAGGGC | 2.98
CGGUUAG | 0.881
AGAAGUA | 0.173
UGUAGGU | 1.75
GUGGUGC | 1.76
GGGGAAG | 4.31
AAGGUGA | 3.66
GAAGGCA | 1.7
ACGCCGC | -0.633
CCAUCUG | -0.772
GUAGGGU | 4.46
GGCAGUC | 0.28
GAGUGGU | 2.46
GGUGGUC | 2.06
UGGGAAG | 4.03
AUGGCAU | 0.514
CGGAGGG | 2.91
UCGUGGG | 2.53
CGGAGCG | 1.23
CGAGGGG | 2.86

Sequence | RNAcompete 7-mer binding Z-score
GUCGCUA | -0.243
GGAUGGA | 4.23
AAGGAGG | 4.7
UUUUAUC | -0.873
GCGGGGU | 3.75
GAGGGAU | 3.16
GGAUGUU | 0.959
GACCGGC | -0.532
CAGGGGU | 3.01
CGGUAAA | 0.29
ACUUCUC | -0.841
CGUUGAG | -0.0512
UAGUGGA | 1.54
CUUGGGU | 1.38
UGUACAC | -0.24
AGAGUGA | 0.81
UGAGAGG | 1.94
GAGCUGG | 1.88
ACGGGGA | 3.04
GUGUCCA | -0.457
UGGAAGU | 1.79
AUUGGGG | 3.01
CGACGCA | -0.36
UAGCGAG | 0.826
AGUGGAC | 1.34

Sequence | RNAcompete 7-mer binding Z-score
AUGGAGA | 2.62
GCAUUCG | -0.444
AUGGGUC | 2.19
UAGGGGC | 2.25
AAAGGUG | 3.71
GGGGAAC | 2.42
UGGGAUA | 3.05
UCCAACC | -0.805
CUAGGGG | 2.46
AUGGGAU | 3.45
GACGGGU | 2.36
AGUAGGU | 1.68
AUCGGCC | -0.62
CUGUACU | -0.743
UCGGGGU | 2.07
GAGUGUA | 0.972
GGUGGAA | 3.81
CGGGUAU | 1.59
GUCCAUU | -0.818

Reference: the supplement of paper PMC5499739
